Eight compounds from PubChem BioAssay (NCI) can be followed below.

Assay in all cases: NCI-60 one-dose screen, 48 h (100 = growth as untreated, 0 = no growth, -100 = all killed)
What all share (details): 10 µM

The subject of assay [1] is SK-MEL-2 melanoma.
For assay [2], the system named is EKVX NSCLC.
The test system of assay [3] is SN12C renal.
The test system of assay [4] is UO-31 renal.
Assay [5] relates to ACHN renal.
For assay [6], the system named is CAKI-1 renal.
Assay [7] relates to A498 renal.
Assay [8] deals with CCRF-CEM leukemia.
The subject of assay [9] is MOLT-4 leukemia.
In assay [10] the test system is SR leukemia.
In assay [11] the test system is RPMI-8226 leukemia.
Assay [12] deals with OVCAR-8 ovarian.
In assay [13] the test system is OVCAR-5 ovarian.
Assay [14] deals with OVCAR-4 ovarian.
In assay [15] the test system is SK-OV-3 ovarian.
The subject of assay [16] is IGROV1 ovarian.
For assay [17], the system named is OVCAR-3 ovarian.
The test system of assay [18] is HS 578T breast.
The test system of assay [19] is NCI/ADR-RES ovarian.
Assay [20] deals with TK-10 renal.

Compounds without any hit were thinned out: in the full panel of roughly 83,000, 20% have a hit.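 Activity criterion: percent growth below 10, measured after cells in 96-well plates were exposed to a single compound concentration for 48 hours.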 Unmarked numbers belong to inactive results. Calls of active or inactive are those of the source.

Turning to `COc1cc2cc(Oc3ccc(NC(=O)Nc4ccc(Cl)c(Cl)c4)cc3)c(C)nc2cc1OC`, the growth was -7.82% (active) in assay [1]; 21% in assay [2]; 22.1% in [3]; 3.69% (active) in [4]; 16.4% in assay [5]; 21.7% in [6]. The growth in [7] is 35.8%; in assay [8], 13.3%; in assay [9], 3.69% (active); in assay [10], 18%; in assay [11], 4.2% (active); in assay [12], 15%. The growth is 53% in assay [13]; 31.9% in [14]; 28.6% in [15]; 18.6% in assay [16]; -10% (active) in assay [17]; 45.1% in assay [18]. For the same compound, the growth in assay [19] was 17.1%.
As to `O=C(N/N=C/c1ccc(Cl)cc1)c1ccccc1Nc1cccc(C(F)(F)F)c1`, the growth was 70.6% in assay [1]; 66.6% in assay [2]; 91.3% in assay [3]; 40.8% in assay [4]; 102% in [5]; 86% in assay [6]. Further, the growth in assay [7] is -13.2% (active); in assay [8], 69.7%; in assay [9] it was 74.2%; in assay [10] it was 45.7%; in assay [11], 82%; in [12] it was 80.3%. Further, the growth in assay [13] is 96.9%; in assay [14], 74.8%; in [15], 84.9%; in assay [16], 59.3%; in assay [17] it was 60.3%; in [18], 61.7%. In assay [19], the growth is 88.8%.
For the compound `Nc1ncc(-c2cnn(C3CCNCC3)c2)cc1-c1nc2ccccc2o1`, the growth is 22.1% in [1]; 85.3% in [2]; 14.1% in assay [3]; -17.7% (active) in [4]; 21.9% in [5]; 68.3% in [6]. Besides, the growth in [7] is 36.4%; in assay [8], -53.7% (active); in assay [9], -35.7% (active); in assay [10], -74.7% (active); in [11], -56% (active); in assay [12] it was 9.55% (active). Also, the growth in assay [13] is 34.6%; in assay [14], 35.8%; in assay [15], 3.49% (active); in [16], -14.5% (active); in assay [17] it was -62.4% (active); in [18], -14.7% (active). The growth in assay [19] was 42.8%.
Regarding `CCn1c(SC/C(=N/O)c2ccccc2)nnc1-c1ccccc1`, the growth in assay [1] is 108%; in assay [2], 90.6%; in assay [3], 88.6%; in assay [4], 91.5%; in assay [5] it was 105%; in assay [6], 89%. The growth in assay [7] is 69.3%; in assay [8] it was 88.9%; in [9], 94.8%; in assay [10], 94.8%; in assay [11] it was 89.7%; in assay [12], 111%. For the same compound, the growth in [13] was 96.8%; in [14], 85.5%; in assay [15] it was 89.7%; in assay [16], 106%; in [17], 121%; in assay [18], 101%. Besides, in assay [19], the growth is 103%.
For the compound `COc1cc(-c2nn(-c3cccc(NC(=O)CCN4CCN(c5ccccc5)CC4)c3)cc2-c2ccncc2)ccc1Cl`, the growth in assay [1] is -0.713% (active); in [2], 38.1%; in assay [3] it was 32.4%; in [4], 37.8%; in assay [20] it was 23.5%; in assay [5] it was 18%. Moreover, the growth in assay [8] is 17.8%; in [9], 15.4%; in assay [10] it was 4.54% (active); in assay [11] it was 20.6%; in assay [12], 22.6%; in assay [13] it was 47.5%. Besides, the growth is 34% in assay [14]; 26.7% in assay [15]; 32.7% in assay [16]; 16.2% in assay [17]; 31.8% in assay [18]; 21% in [19].
In the case of `CC(C)N(CCOc1cccc(-c2nc3sccn3c2-c2ccnc(S(C)(=O)=O)n2)c1)C(C)C`, the growth in assay [1] is 109%; in [2], 101%; in assay [3], 83.9%; in assay [4] it was 89.8%; in [5], 93.7%; in [6] it was 93.3%. Moreover, the growth was 53.2% in assay [7]; 81% in assay [8]; 84.3% in assay [9]; 64.3% in [10]; 37.7% in [11]; 79.2% in [12]. In addition, the growth in [13] is 115%; in [14], 64.5%; in assay [15], 85.7%; in [16] it was 94.7%; in assay [17], 90.6%; in assay [18], 95.8%. In assay [19], the growth was 89.5%.
For the compound `CC1=NN(C(=O)c2nn(-c3ccc(Cl)cc3)cc2O)C(=O)C1`, the growth in [1] was 60.3%; in [2], 65.2%; in [3] it was 49.5%; in assay [4] it was 34.2%; in assay [5], 42%; in assay [6], 114%. Further, the growth in [7] was 90.1%; in assay [8], 13.5%; in assay [9] it was 24.8%; in [10], -39.3% (active); in assay [11] it was 13.7%; in [12] it was 29.4%. Further, the growth in assay [13] was 63.5%; in assay [14] it was 29.9%; in [15] it was 34%; in assay [16], 34.8%; in assay [17], -6.37% (active); in assay [18], 31.8%. In addition, the growth in assay [19] is 31.6%.
Regarding `CS(=O)(=O)c1nccc(-c2c(-c3cccc(O)c3)nc3sccn23)n1`, the growth is 107% in assay [1]; 88.7% in assay [2]; 91% in assay [3]; 66.5% in assay [4]; 86.2% in [5]; 95.5% in assay [6]. Moreover, the growth in assay [7] was 70.5%; in [8], 90%; in [9], 93%; in assay [10], 72.4%; in assay [11], 91.5%; in [12], 94.9%. The growth in assay [13] is 99.3%; in assay [14], 78.2%; in [15], 95.6%; in [16], 117%; in assay [17], 97%; in assay [18], 93%. In assay [19], the growth was 101%.
